Data: PubChem BioAssay (NCATS)
The source made the active and inactive calls. Calls follow the shape of the dose curve; as a rule, active = well fitted curve in the direction sought with a large enough effect; inconclusive = small, poorly fitted or top-dose-only effect, or another doubt; inactive = no such curve, though single readings can be large or run the other way.

Test: Cellular Toxicity (caspase-3) HUV-EC-C (AID 656);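 also: cells exposed to compound for 16 h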
Settings: HUV-EC-C cells, caspase-3 activation (apoptosis), vehicle = 0, 100 µM tamoxifen = 100%; series mostly up to 92.2 µM; caspase-3 activation: at the top concentration
Source text: NIH Chemical Genomics Center [NCGC]
NIH Molecular Libraries Screening Centers Network [MLSCN]
National Institutes of Environmental Health Sciences [NIEHS]
National Toxicology Program [NTP]
We have developed a 1536-well cell-based assay for quantitative high throughput screening (qHTS) against a number of cell lines to determine in vitro caspase 3/7 of small molecules. This particular assay uses the HUV-EC-C cell line which is derived from normal human vascular endothelial cells.
NCGC Assay Protocol Summary:
The Caspase-Glo 3/7 assay (Promega) is a homogeneous method to measure caspase-3 and caspase-7 activities in cultured cells. The quantitation of caspase 3/7 activity is based on the cleavage of a peptide-aminoluciferin substrate. After caspase cleaves the substrate the free aminoluciferin is liberated and serves as the substrate of luciferase, which generates the light. The luminescent signal is proportional to amount of caspase 3/7 activity present.
Using the Caspase-Glo 3/7 assay, the amount of caspase 3/7 activity was measured in the HUV-EC-C cell line with complete culture medium following compound treatment for 16 hours. The assay was performed in opaque white 1536-well plates. In the screen, tamoxifen and doxorubicin were used as positive controls. Library compounds were measured for their ability to cause the activation of caspase 3/7 in the cell line, as reflected by an increase in luminescence signal, in a concentration-dependent manner. Data were normalized to the controls for basal activity (DMSO only) and 100% stimulation (100 uM tamoxifen). AC50 values were determined from concentration-response data modeled with the standard Hill equation.
qHTS protocol for caspase 3/7 assay in HUV-EC-C cell line
[Step] [Parameter] [Value] [Description]
1. Reagent; 5 uL; 1000 HUV-EC-C cells/well
2. Time; 5 hr; 37 °C incubation
4. Controls; 23 nL; Tamoxifen 0.23 uM to 100 uM & doxorubicin 7.0 pM to 100 uM
5. Time; 16 hr; 37 °C incubation
6. Reagent; 5 uL; Caspase-Glo 3/7 reagent
7. Time; 20 min; Room Temperature
8. Detection; Luminescence; Viewlux plate reader
Keywords: caspase 3/7, apoptosis, HUV-EC-C cell line, luminescence, NTPHTS, NTPHTS_NCGC, NIEHS, EPA, DSSTox, MLSMR, MLSCN, NIH Roadmap, qHTS, NCGC

| Compound | caspase-3 activation |
| --- | --- |
| OC/C(Br)=C(\Br)CO | -1.25% (inactive) |
| Cc1ccc2c(c1[N+](=O)[O-])C(=O)c1ccccc1C2=O | -6.83% (inactive) |
| Cc1ccco1 | 0.757% (inactive) |
| O=[N+]([O-])c1cc(C(F)(F)F)ccc1Cl | -0.77% (inactive) |
| O=C(O)/C=C/C(=O)O | -0.3% (inactive) |
| Nc1nc(CC(=O)O)cs1 | 0.843% (inactive) |
| Cc1ccc(C(C)(C)C)cc1 | -1.59% (inactive) |
| O=Nc1ccc(NO)cc1 | -3.41% (inactive) |
| Cc1ccc(C)cc1 | -2% (inactive) |
| Nc1ccc([N+](=O)[O-])c(N)c1 | -2.61% (inactive) |
| Nc1cccc(O)c1 | -4.1% (inactive) |
| CC(=O)CC(C)C | 0.478% (inactive) |
| CC(C)CCOC(=O)/C=C/c1ccccc1 | 6.39% (inactive) |
| CC(C)(C)c1ccc(OCC2CO2)cc1 (stereo not given) | -6.68% (inactive) |
| O=[N+]([O-])c1c(Cl)cc(Cl)cc1Cl | 1.39% (inactive) |
| Nc1cc(Cl)c(N)c(Cl)c1 | 0.792% (inactive) |
| BrC/C=C/CBr | 2% (inactive) |
| CCc1ccccc1O | -2.75% (inactive) |
| N#CCc1ccccc1[N+](=O)[O-] | -0.722% (inactive) |
| CC(C)N(C)C | 0.778% (inactive) |

| Compound | caspase-3 activation |
| --- | --- |
| CC(=O)OCCC(C)C | -2% (inactive) |
| CCOc1ccc(NC(C)=O)cc1N | -2.63% (inactive) |
| COc1ccccc1[N+](=O)[O-] | 0.715% (inactive) |
| CC(C)=CCC/C(C)=C/C=O | -2.08% (inactive) |
| Cc1ccc(C(=O)O)cc1 | 0.607% (inactive) |
| CCCCOCCOCCSC#N | 0.855% (inactive) |
| O=[N+]([O-])c1ccc(CCO)cc1 | -5.21% (inactive) |
| COc1ccc(N=[N+]([O-])c2ccc(OC)cc2)cc1 | -6.37% (inactive) |
| Cc1ccccc1C(=O)O | -1.01% (inactive) |
| Cc1ccc2cccnc2c1 | 3.64% (inactive) |
| O=C1NC(=O)c2cc([N+](=O)[O-])ccc21 | 5.85% (inactive) |
| CNC(=O)N(c1ccccc1)c1ccccc1 | -1.12% (inactive) |
| O=C(O)c1cccc(Cl)c1Cl | 6.85% (inactive) |
| Nc1cccc(C(F)(F)F)c1 | 1.99% (inactive) |
| Cc1cc(C(=O)O)ccc1[N+](=O)[O-] | -3.61% (inactive) |
| COC(=O)CC#N | 0.791% (inactive) |
| C=C(C)C(=O)OCCCCCC | -1.07% (inactive) |
| CCOCCO | 2.15% (inactive) |
| ON=C1CCCCC1 | 0.906% (inactive) |
| CC/C(C)=N/O | 10.1% (inactive) |
